Reference: PubChem BioAssay (NCI)
Compounds without any hit were thinned out: in the full panel of roughly 83,000, 20% have a hit.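 Each cell line was grown in a 96-well plate and treated with one concentration of compound for 48 hours. Values below 10 were considered active.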 Calls of active or inactive are those of the source.

Legend:
Test in all cases: NCI-60 one-dose screen, 48 h (100 = growth as untreated, 0 = no growth, -100 = all killed)
Details in all cases: 10 µM unless noted
[1] = test system: SK-MEL-2 melanoma
[2] = test system: EKVX NSCLC
[3] = test system: SN12C renal
[4] = test system: UO-31 renal
[5] = test system: ACHN renal
[6] = test system: CAKI-1 renal
[7] = test system: A498 renal
[8] = test system: CCRF-CEM leukemia
[9] = test system: MOLT-4 leukemia
[10] = test system: TK-10 renal

Measured: growth

COc1ccc(-c2nn(-c3cccc(Cl)c3)cc2-c2cc(-c3ccc(Br)cc3)nc(N)n2)cc1
inactive: [1] 99.7% | [2] 92.3% | [3] 92.7% | [4] 76% | [5] 103% | [6] 77.3% | [7] 81.6% | [8] 92.7% | [9] 88.3%

Oc1ccc(Cl)cc1/C=N\NC(=S)N/N=C/c1cc(Cl)ccc1O
active: [6] -7.22% | [8] 8.57%
inactive: [1] 26.2% | [2] 50.3% | [3] 45.9% | [4] 16.1% | [10] 31% | [5] 15.3% | [9] 11.8%

[O-]/[N+](=C\c1ccc(-n2cc(Cc3ccccc3Cc3cn(-c4ccc(/C=[N+](/[O-])c5ccccc5)cc4)nn3)nn2)cc1)c1ccccc1
inactive: [1] 111% | [2] 96.8% | [3] 101% | [4] 93.3% | [10] 121% | [5] 103% | [6] 98.8% | [8] 103% | [9] 89.5%

Nc1ncnc2c1N=C(c1ccc(Br)cc1)CC(c1cccc(Nc3ccnc4cc(C(F)(F)F)ccc34)c1)N2 (centres undefined)
inactive: [1] 68.5% | [2] 44.4% | [3] 70.6% | [4] 47.2% | [5] 80% | [6] 56.2% | [7] 63% | [8] 34.3% | [9] 16.8%

CN(C)S(=O)(=O)c1cccc(C(=O)Nc2nc(-c3ccc(F)c(F)c3)cs2)c1
inactive: [1] 32.2% | [2] 48.7% | [3] 62.9% | [4] 38.7% | [5] 63.4% | [6] 97.1% | [7] 46.3% | [8] 39.6% | [9] 28.2%

COc1ccc(C2=C(Br)C(=O)c3nc(C)ccc3C2=O)cc1
inactive: [1] 102% | [2] 94.4% | [3] 92.8% | [4] 69.9% | [5] 17% | [6] 81.2% | [7] 88.7% | [8] 30.1% | [9] 41.4%

CCCC/C(CC)=N\NS(=O)(=O)c1ccc([N+](=O)[O-])cc1
inactive: [1] 94.6% | [2] 102% | [3] 102% | [4] 83.3% | [5] 104% | [6] 96.9% | [7] 96.3% | [8] 87.1% | [9] 101%

O=C(Nc1cccc(Cl)c1)Nc1cccc(Cn2c(=O)[nH]c3ccc(Oc4ncccn4)cc3c2=O)c1
active: [9] 6.46%
inactive: [1] 69.6% | [2] 72.4% | [3] 76% | [4] 61.8% | [5] 72.2% | [6] 63.8% | [7] 48.7% | [8] 32.6%

C=C1C(=O)O[C@H]2[C@H]1CC/C(COC(=O)NCc1ccc(Cn3c(=O)sn(CCCCC)c3=O)cc1)=C\CC[C@@]1(C)O[C@@H]21
inactive: [1] 76.3% | [2] 84.3% | [3] 22.8% | [5] 26.5% | [6] 36.4%
active: [4] 6.58% | [10] 2.53% | [8] -22% | [9] -15%

Cc1c(-c2ccc(O)cc2)n(Cc2ccc(OCCN3CCCCCC3)cc2)c2ccc(O)cc12
inactive: [1] 106% | [2] 75.2% | [3] 81% | [4] 52.6% | [5] 91.9% | [6] 50.6% | [7] 53.7% | [8] 57.5% | [9] 39.8%

O=C(CN1C(=O)S/C(=C\C(Cl)=C\c2ccccc2)C1=O)NCCc1ccc(O)cc1
inactive: [2] 44.4% | [3] 16% | [10] 24.1% | [6] 39.3%
active: [1] 6.1% | [4] -50.7% | [5] -69.3% | [9] 5.15%

CC(C)COc1nc2c(c(=O)n(C)c(=O)n2C)n1C
inactive: [1] 36.1% | [2] 95.1% | [3] 99.8% | [4] 94.7% | [5] 102% | [6] 107% | [7] 84.7% | [8] 97.5% | [9] 93.3%

COc1ccccc1NC(=O)N=Nc1c(O)[nH]c2ccccc12
inactive: [1] 100% | [2] 83.9% | [3] 93.5% | [4] 58.7% | [5] 93% | [6] 73.3% | [7] 90.7% | [8] 89.9% | [9] 93.4%

N#Cc1c(-c2ccc(Cl)cc2)c(C#N)c2c(C#N)c(N)nn2c1N
inactive: [1] 93.1% | [2] 68.3% | [3] 87.8% | [4] 67.1% | [5] 87.7% | [6] 71.6% | [7] 78.2% | [8] 73.9% | [9] 79.4%

O=c1c2cnn(-c3ccccc3)c2n2c(CN3CCOCC3)nnc2n1-c1ccccc1
inactive: [1] 79.1% | [2] 102% | [3] 104% | [4] 87.6% | [5] 95.2% | [6] 92.4% | [7] 106% | [8] 96.8% | [9] 100%

NC(=O)C(=O)c1ccccc1NC=O
inactive: [1] 112% | [2] 101% | [3] 96.6% | [4] 60.9% | [10] 107% | [5] 94.8% | [6] 75.2% | [8] 99.1% | [9] 108%

CN1C(=O)/C(=C\c2nc([P+](c3ccccc3)(c3ccccc3)c3ccccc3)c(N3CCOCC3)o2)SC1=S
inactive: [1] 71.5% | [2] 92.3% | [3] 68.4% | [4] 80.4% | [10] 106% | [5] 102% | [6] 91.5% | [9] 81.5%

NC(=O)c1c(NC(=O)c2ccc3ccccc3c2)sc2c1CCC(=O)C2
inactive: [1] 103% | [2] 86.2% | [3] 50.5% | [4] 27.3% | [5] 34.2% | [6] 16.3% | [7] 95.2% | [8] 15% | [9] 36.6%

COc1ccc(C(C)=O)cc1S(=O)(=O)Nc1c(N)nc(SC)[nH]c1=O
inactive: [1] 111% | [2] 101% | [3] 103% | [4] 94.5% | [10] 109% | [5] 106% | [6] 93.2% | [8] 107% | [9] 99.6%

Cc1cc(=O)n(C(=O)Nc2ccccc2Cl)c2cc(O)ccc12
inactive: [1] 118% | [2] 108% | [3] 98.5% | [4] 76.9% | [5] 100% | [6] 92.3% | [7] 109% | [8] 93.9%

Fc1cc2c(cc1Cl)N(c1ncnc3ccc(-c4ccc5n[nH]nc5c4)cc13)CC2
inactive: [1] 89% | [2] 52.8% | [3] 64.9% | [4] 44.3% | [5] 50.1% | [6] 49.3% | [8] 92.9% | [9] 90.5%
active: [7] -2.78%

C=C1C(=O)O[C@H]2[C@H]1CC/C(COC(=O)C(=O)c1cn(C)c3ccc(Cl)cc13)=C\CC[C@@]1(C)O[C@@H]21
active: [1] -60.8% | [2] -59.5% | [3] -69% | [4] -93.5% | [5] -91.8% | [6] -75.7% | [8] -34.9% | [9] -15.4%

CCOC(=O)c1csc(NC(=O)COc2ccc(/C=C3\Oc4ccccc4C3=O)cc2)n1
inactive: [1] 94.8% | [3] 91% | [10] 119% | [5] 108% | [6] 91.2% | [7] 119% | [9] 42.2%
active: [4] -14%

Nc1ncnc2c1C(c1ccc(Br)cc1)c1sc3c(F)cccc3c1O2 (centres undefined)
inactive: [1] 110% | [3] 104% | [4] 64.2% | [10] 119% | [5] 93.7% | [6] 79.4% | [7] 114% | [8] 97.8% | [9] 101%

COc1cc(-c2nc3sccn3c2-c2ccnc(NCCNS(=O)(=O)c3ccccc3)n2)ccc1F
inactive: [1] 54.2% | [2] 61.5% | [3] 46.4% | [4] 16.1% | [5] 41.1% | [6] 26.9% | [8] 30.9% | [9] 24.7%

c1ccc(Cn2cc3c(c2)-c2oncc2CC3)cc1
active: [8] 6.94%
inactive: [1] 53.9% | [3] 47.8% | [4] 41.6% | [10] 77.1% | [5] 56.7% | [6] 47% | [7] 44.6% | [9] 53.6%

O=C(O)c1cn(C2CC2)c2cc(N3CCN(C(=O)N(c4ccccc4)c4nc(-c5ccccc5)cs4)CC3)c(F)cc2c1=O
active: [1] -18.3% | [3] 1.06% | [4] 5.23% | [5] -79.1% | [6] 6.68% | [7] 3.2% | [9] 2.43%
inactive: [8] 10.9%

C=C(C)[C@@H]1CC[C@]2(CO)CC[C@]3(C)[C@H](CC[C@@H]4[C@@]5(C)CC[C@H](NCO)C(C)(C)[C@@H]5CC[C@]43C)[C@@H]12
active: [1] -60.9% | [3] -92.4% | [4] -99.2% | [10] -64.8% | [5] -99.2% | [6] -96.9% | [8] -9.15% | [9] -26.7%
inactive: [7] 79%

O=C(/C=C/c1cccc(Cl)c1)c1ccc(Nc2nc(Nc3ccc(F)cc3)nc(Nc3ccc(Cl)cc3)n2)cc1
inactive: [1] 72.2% | [3] 136% | [4] 94.6% | [10] 127% | [5] 116% | [6] 112% | [7] 124% | [8] 103% | [9] 94%
